Screening results (PubChem)
In the library only some 1.8% were active in any assay of this set; here they are far more common.
Gli-Sufu antag: Gli-Sufu pathway antagonism; 340,000 compounds, 0.74% hits; inhibition, % at 5 µM; AID 588413; Sufu-KO-LIGHT fibroblasts, Gli luciferase reporter luminescence;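 active = inhibition above about 55%, limit read from the data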;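 note: 0% = DMSO-treated cells and 100% = wells with medium but no cells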
Jurkat NFkB inh: inhibitors of the PMA/ionomycin-induced NF-kB reporter in Jurkat cells. PMA/ionomycin-induced NF-kB luciferase reporter, luminescence. inhibition, % at 4 µM. 330,000 compounds, 0.53% hits; in the data active = inhibition above about 50%
697 NFkB inh: inhibitors of the PMA/ionomycin-induced NF-kB reporter in 697 B cells; 697 B-cell NF-kB luciferase reporter, 16 h; inhibition, % at 4 µM; 330,000 compounds, 0.33% hits; AID 435022; in the data active = inhibition above about 35%
Beta cell apopt: beta cell apoptosis inhibition. AID 435005. INS-1E cytokine-induced death, ATP luminescence, 48 h; percent of positive-control rescue, neutral wells zero. protection from apoptosis, % (concentration not given with the values). 300,000 compounds, 0.8% hits;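 active = Every replicate reaches about 75%, or at least half do and their mean reaches it too, limit read from the data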;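 note: 0% = cytokine-treated negative control wells and 100% = positive control rescue; higher means more ATP so stronger rescue from cytokine killing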
Starred values were filed as active, the others as inactive; x = no result given.

SMILES	Gli-Sufu antag	Jurkat NFkB inh	697 NFkB inh	Beta cell apopt
NNC(=O)c1nn(-c2ccc(Cl)cc2)cc1O	-5	-3	-21	75*
CCOC(=O)N/N=C/c1c(C)nn(-c2ccccc2Cl)c1Cl	-81	-20	-57	-3
Cc1ccc(CCNC(=O)CCS(=O)(=O)Cc2ccc(C)cc2)cc1	-17	-3	-2	3
CCOc1ccc(/C=N/NC(=O)C2CC2)c(OCC)c1	33	9	13	1
COC(=O)[C@]1(C)N[C@H](c2ccc(-c3ccc(OC)cc3)cc2)[C@@H]2C(=O)N(C)C(=O)[C@@H]21	-1	7	4	-1
O=C(NCc1cccnc1)C(=O)Nc1nc(C23CC4CC(CC(C4)C2)C3)cs1	-5	-12	-4	161*
Cc1cc(C(=O)N/N=C/c2cc(Br)ccc2OC(=O)c2ccccc2)n[nH]1	-22	12	4	100*
C#CCOCCOCCOCCNc1nc(N2CCN(C(=O)CCCCCCCCCCNC(=O)[C@H]([C@@H](C)CC)n3cc(CCCCN=C(N)N)nn3)CC2)nc(N2CCN(C(=O)CCCCCCCCCCNC(=O)[C@H](CCCN=C(N)N)n3cc(C[C@@H](C)CC)nn3)CC2)n1	x	5	-10	98*
COc1ccccc1CNCC(O)Cn1c2ccccc2c2ccccc21 (configuration not stated)	11	9	0	103*
CCOc1ccc(-n2ccnc(SCC(=O)Nc3ccc(CC)cc3)c2=O)cc1	-5	-11	3	x
CCOc1ccc(C2=Nn3c(nnc3-c3ccccc3OC)SC2)cc1	51	x	x	33
Cc1ccc(C(=O)NC2CCc3ccccc3C2=O)cc1 (configuration not stated)	-84	-107	-104	0
CC(=O)NC(c1cc(F)c2cccnc2c1O)C1CC1 (configuration not stated)	-6	15	-9	14
O=C(NCCCn1ccnc1)c1ccc(-c2ccccc2)cc1	3	-11	9	97*
CC/C(=C\C(=O)c1ccncc1)Nc1ccc(O)cc1	3	-11	-15	-16
Cc1cccc(/C=N\NC(=O)c2ccc(Cl)cc2)c1O	36	-13	-186	96*
O=C1C=C(NCCN2CCOCC2)C(=O)c2cnccc21	x	x	x	98*
CCOCC(=O)NC1CCc2cc(OC(=O)COCC)c(OC)c(OC)c2-c2ccc(SC)c(=O)cc21 (configuration not stated)	46	x	x	x
CCN(CC)S(=O)(=O)c1cccc(NC(=O)Nc2cccc(C(F)(F)F)c2)c1	24	16	-40	112*
Cc1ccc(C(=O)N2CCN(c3ccc([N+](=O)[O-])cc3-n3cccc3)CC2)cc1	8	-1	-25	-1
Cc1ccc(C)c(NC(=O)/C(C#N)=C/c2cn(CC(=O)NCc3ccco3)c3ccccc23)c1	4	2	14	95*
CCN(CC)c1ccc(/C=N/Nc2nc3ccccc3[nH]2)c(O)c1	2	25	-41	122*
COCCn1c(SCCCc2ccccc2)nc2c1c(=O)[nH]c(=O)n2C	8	8	-16	2
CC(C)(C)C(=O)NC(Nc1cccc2cccnc12)C(Cl)(Cl)Cl (configuration not stated)	-1	12	-4	78*
O=C(O)c1ccc2c(c1)C(c1ccccc1)OC2=O (configuration not stated)	-3	-1	6	-3
SMILES	Gli-Sufu antag	Jurkat NFkB inh	697 NFkB inh	Beta cell apopt
COc1cccc2cc(CC(=O)c3ccc(C)c(C)c3)c(=O)oc12	-20	-13	-28	-5
CSc1ccccc1OCc1cc(C(=O)N2CCc3c(Cl)cccc3C2)no1	-12	12	-1	79*
O=C(CN1CCCc2ccccc21)N/N=C/c1ccc(F)cc1F	-6	-17	-14	-2
CC1CCN(C(=O)CCCN2C(=O)c3cccnc3Oc3ccc(Cl)cc32)CC1	x	3	-10	-1
C=CCc1cccc(/C=N/NC(=O)c2ccc3nc[nH]c3c2)c1O	-15	16	-29	84*
Cc1cc(NC(c2ccc(Cl)cc2)c2ccc3cccnc3c2O)no1 (configuration not stated)	67*	33	-32	x
CCOC(=O)c1c(NC(=O)c2cc(-c3ccc(Cl)s3)nc3ccccc23)sc(C(N)=O)c1C	1	x	x	77*
COc1ccc(C2/C=C\CN(C(=O)c3ccccc3)[C@H](Cc3ccccc3)C(=O)N2Cc2ccc(F)cc2)cc1 (some centres not stated)	17	5	18	94*
COc1ccccc1OCC(=O)NCC(C)NC(=O)COc1ccccc1OC (configuration not stated)	4	-25	-11	x
Cc1nn(Cc2c(Cl)cccc2Cl)c(C)c1NC(=O)CCCn1nc([N+](=O)[O-])c(Cl)c1C	26	8	9	8
CCc1c(C(=O)Nc2ccccc2C(N)=O)csc1C	-40	-36	-64	-4
CCn1c(C)nc2cc(C(=O)N/N=C/c3cccc(O)c3O)ccc21	17	4	-147	76*
C(=N\Nc1ncnc2sc3c(c12)CCC3)/c1cccs1	x	16	-28	96*
COc1ccc(-c2cc(N)n(S(=O)(=O)c3c(F)c(F)c(F)c(F)c3F)n2)cc1OC	10	8	-22	93*
